Results from PMC4336329 (PLoS ONE, 2015).
Screen size: about 310,000 compounds; about 14,000 (4.5%) showed an effect of 50% or more. Effects have a minus sign here. The sample holds strong results, similar compounds and a random draw of the others, so the mix is not that of the screen.
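Note: peak tail current of the secondary pulse compared with the same well before compound.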

Each compound was assayed against human ether-à-go-go-related gene (hERG) potassium channel (human, UniProt Q12809) (assay: primary screen, population patch clamp on CHO cells stably expressing hERG; higher = less effect of the substance).
Sequence of human ether-à-go-go-related gene (hERG) potassium channel (Q12809 whole entry, looked up): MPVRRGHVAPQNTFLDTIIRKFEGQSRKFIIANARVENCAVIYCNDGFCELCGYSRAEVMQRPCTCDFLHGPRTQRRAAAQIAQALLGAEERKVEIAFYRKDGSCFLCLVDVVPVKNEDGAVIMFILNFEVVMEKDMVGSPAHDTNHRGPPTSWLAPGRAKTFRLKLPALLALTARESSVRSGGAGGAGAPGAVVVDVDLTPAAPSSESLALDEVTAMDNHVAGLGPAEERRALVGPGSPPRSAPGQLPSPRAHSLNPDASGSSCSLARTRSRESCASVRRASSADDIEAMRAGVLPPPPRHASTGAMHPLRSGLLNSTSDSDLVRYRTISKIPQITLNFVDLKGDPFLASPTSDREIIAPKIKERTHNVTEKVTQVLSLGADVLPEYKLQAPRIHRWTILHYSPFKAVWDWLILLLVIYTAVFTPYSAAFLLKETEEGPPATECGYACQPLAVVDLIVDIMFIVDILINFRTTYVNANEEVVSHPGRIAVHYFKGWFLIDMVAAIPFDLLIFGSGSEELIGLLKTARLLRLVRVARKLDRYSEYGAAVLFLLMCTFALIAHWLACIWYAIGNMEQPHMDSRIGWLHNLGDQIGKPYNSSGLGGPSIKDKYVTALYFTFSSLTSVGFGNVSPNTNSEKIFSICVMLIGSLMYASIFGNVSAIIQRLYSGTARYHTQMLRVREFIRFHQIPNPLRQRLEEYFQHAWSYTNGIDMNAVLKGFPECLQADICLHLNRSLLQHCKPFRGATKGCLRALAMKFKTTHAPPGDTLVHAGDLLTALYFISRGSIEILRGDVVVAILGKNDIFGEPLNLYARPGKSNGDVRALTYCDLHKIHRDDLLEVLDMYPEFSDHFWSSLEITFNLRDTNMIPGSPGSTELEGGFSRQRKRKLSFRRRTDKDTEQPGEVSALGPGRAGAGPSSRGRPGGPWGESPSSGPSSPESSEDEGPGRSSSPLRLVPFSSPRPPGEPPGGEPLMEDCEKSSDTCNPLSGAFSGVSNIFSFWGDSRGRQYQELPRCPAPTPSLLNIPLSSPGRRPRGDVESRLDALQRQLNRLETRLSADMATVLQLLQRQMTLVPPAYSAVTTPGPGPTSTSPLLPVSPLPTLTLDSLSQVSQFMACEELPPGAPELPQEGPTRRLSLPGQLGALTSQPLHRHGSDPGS
For `CN(C(=O)CSc1nnc(Cc2ccccc2F)n1N)C1CCS(=O)(=O)C1` (stereo not drawn), the “hERG current change (%, negative = inhibition) at 10uM” value was 9.76%. `Cc1cccc(NC(=O)CSCC(=O)Nc2ccccc2N2CCCC2)c1` was tested, and the “hERG current change (%, negative = inhibition) at 10uM” value was -90%. For `CC(NC(=O)c1ccccc1Cl)c1ccc(-n2ccnc2)cc1` (stereo not drawn), the “hERG current change (%, negative = inhibition) at 10uM” value was -34.2%. `CN1C(C(=O)NCc2ccc(OC(F)(F)F)cc2)CC2Cn3c(nc4ccccc43)C21` (stereo not drawn) was tested, and the “hERG current change (%, negative = inhibition) at 10uM” value was -78.7%. `CCn1c(CN2CCN(c3ccc(Cl)cc3)CC2)nc2ccccc21` was tested, and the “hERG current change (%, negative = inhibition) at 10uM” value was -55.3%. With `COc1cc(CN2CCN(Cc3ccc([N+](=O)[O-])cc3)CC2)c([N+](=O)[O-])cc1OC.O=C(O)C(=O)O` the “hERG current change (%, negative = inhibition) at 10uM” value was -68.2%. `CC(C)c1ccc(/C=N/NC(=O)C(=O)NCCCN2CCOCC2)cc1` was tested, and the “hERG current change (%, negative = inhibition) at 10uM” value was -20.6%. For `CC(=O)c1cc(Cc2csc(C(C)=O)c2)cs1`, the “hERG current change (%, negative = inhibition) at 10uM” value was 2.75%. With `COc1cccc(C(=O)C2CCCN(C3CCOCC3)C2)c1` (stereo not drawn) the “hERG current change (%, negative = inhibition) at 10uM” value was -50.4%. For `COc1ccc(Cn2nnnc2C(c2cc3cc(C)cc(C)c3[nH]c2=O)N2CCOCC2)cc1` (stereo not drawn), the “hERG current change (%, negative = inhibition) at 10uM” value was -58.2%. In the case of `CCC(NC(=S)NCc1ccc(F)cc1)c1ccc(C)cc1` (stereo not drawn), the “hERG current change (%, negative = inhibition) at 10uM” value is reported as 13.7%. With `c1ccc(-n2c(Cc3cccnc3)nc3cnccc32)cc1` the “hERG current change (%, negative = inhibition) at 10uM” value was -50.5%. With `Cc1cc2nc(-c3ccc(=O)[nH]c3)n(Cc3ccccc3)c2cc1C` the “hERG current change (%, negative = inhibition) at 10uM” value was -35.2%. With `COc1ccc(N2CCN(C(=O)CCc3nnc4ccc(N5CCCC5)nn34)CC2)cc1` the “hERG current change (%, negative = inhibition) at 10uM” value was -7.68%. For `O=C(N/N=C/c1ccccc1O)C1CCCC1`, the “hERG current change (%, negative = inhibition) at 10uM” value was 8.05%. `COc1ccc([C@H]2CC(=O)C=C(c3cccc(CO)c3)C2)cc1` was tested, and the “hERG current change (%, negative = inhibition) at 10uM” value was -59.3%. `O=C(COc1cccc2c1CCN(Cc1ccc(Br)cc1)C2=O)NCc1ccco1` was tested, and the “hERG current change (%, negative = inhibition) at 10uM” value was -70.6%. In the case of `COc1ccc(-n2nc(C(=O)NCC(=O)NCCCN3CCC(C)CC3)c3ccccc3c2=O)cc1Cl`, the “hERG current change (%, negative = inhibition) at 10uM” value is reported as -74.2%. With `O=C(c1ccccn1)N1N=C2/C(=C/c3ccccc3)CCCC2C1c1ccccc1` (stereo not drawn) the “hERG current change (%, negative = inhibition) at 10uM” value was -37.1%. `S=C(Nc1ccccc1)N1CCN(Cc2ccccc2)CC1` was tested, and the “hERG current change (%, negative = inhibition) at 10uM” value was -4.13%. For `Cc1cc(S(=O)(=O)Nc2ccc3c(c2)COC3=O)ccc1F`, the “hERG current change (%, negative = inhibition) at 10uM” value was 7.2%. With `COc1ccc(C(CNC(=O)c2cccc(NS(=O)(=O)c3ccc(C)c(F)c3)c2)N2CCCC2)cc1` (stereo not drawn) the “hERG current change (%, negative = inhibition) at 10uM” value was -64%. For `CC(C)CC(=O)N/N=C/c1c(N)n(C)c(=O)n(C)c1=O`, the “hERG current change (%, negative = inhibition) at 10uM” value was 21.7%. In the case of `COc1ccc(CCN(C)CC(O)COc2ccc(C(C)=O)cc2OC)cc1OC` (stereo not drawn), the “hERG current change (%, negative = inhibition) at 10uM” value is reported as -21.6%. In the case of `Br.Cc1cc(C)cc(OCC(=O)NN2Cc3ccccc3C2=N)c1`, the “hERG current change (%, negative = inhibition) at 10uM” value is reported as -11.6%. For `Cc1ccc(-c2[nH]nc3c2C(c2cccnc2)C(C#N)=C(N)O3)cc1` (stereo not drawn), the “hERG current change (%, negative = inhibition) at 10uM” value was -7.46%. With `CC(=O)c1ccc(NC(=O)c2cnn3c(C(F)F)cc(C4CC4)nc23)cc1` the “hERG current change (%, negative = inhibition) at 10uM” value was 11.1%. In the case of `O=C(CSc1nnc(CNC(=O)c2ccco2)o1)c1ccccc1`, the “hERG current change (%, negative = inhibition) at 10uM” value is reported as 4.14%. `CC(C)c1[nH]nc2c1C1(CCN(Cc3ccccc3)CC1)C(C#N)=C(N)O2` was tested, and the “hERG current change (%, negative = inhibition) at 10uM” value was -25.5%. With `COc1cc([N+](=O)[O-])cc(/C=N/NC(=O)Cn2cncn2)c1O` the “hERG current change (%, negative = inhibition) at 10uM” value was 5.88%. For `O=C1c2ccccc2C(=O)N1CCCc1c[nH]c2ccc(Cl)cc12`, the “hERG current change (%, negative = inhibition) at 10uM” value was -19.3%. With `COc1cccc(/C(C)=N/Nc2ncc(Cl)cc2Cl)c1` the “hERG current change (%, negative = inhibition) at 10uM” value was -10.3%. `CS(=O)(=O)c1ccc(C(=O)N2CCN(Cc3ccccc3)CC2)cc1` was tested, and the “hERG current change (%, negative = inhibition) at 10uM” value was -55%. `N#Cc1ccccc1S(=O)(=O)N1CCN(CC(=O)NC(=O)NC2CCCCC2)CC1` was tested, and the “hERG current change (%, negative = inhibition) at 10uM” value was -31.6%. `CCOc1ccccc1CN1CCC(Oc2cccc(C(=O)NCCOC)c2)CC1` was tested, and the “hERG current change (%, negative = inhibition) at 10uM” value was -30.8%. For `CCOC(=O)Cc1csc(NC(=O)CCNS(=O)(=O)c2ccc3c(c2)CCC(=O)N3)n1`, the “hERG current change (%, negative = inhibition) at 10uM” value was 9.62%. `CC(=O)c1c(C)[nH]c(C(=O)OCc2ccccc2)c1C` was tested, and the “hERG current change (%, negative = inhibition) at 10uM” value was -3.71%. With `CC1CCC2(CC1)NC(=O)N(CC(=O)Nc1ccc3[nH]c(=O)[nH]c3c1)C2=O` (stereo not drawn) the “hERG current change (%, negative = inhibition) at 10uM” value was 0.0265%. With `CC(C)CCOP(=O)(c1ccc(N(C)C)cc1)C(O)c1ccc(C(C)C)cc1` (stereo not drawn) the “hERG current change (%, negative = inhibition) at 10uM” value was 11.7%. With `COc1cc(C)ccc1OCc1cc(C(=O)NCCN2CCOCC2)no1` the “hERG current change (%, negative = inhibition) at 10uM” value was 2.08%. With `O=C(c1ccco1)N1CCN(C(=O)c2ccccc2OCc2ccc(Cl)cc2)CC1` the “hERG current change (%, negative = inhibition) at 10uM” value was -75.9%. With `O=C(CCNS(=O)(=O)c1ccccc1C(F)(F)F)NCC(c1ccco1)N1CCCCC1` (stereo not drawn) the “hERG current change (%, negative = inhibition) at 10uM” value was 0.519%. With `Cc1cc(C)c2c(c1)/C(=N/NC(=O)c1cc(C)oc1C)CCC2` the “hERG current change (%, negative = inhibition) at 10uM” value was 6.66%. In the case of `COc1ccc(/C(O)=C2/C(=O)C(=O)N(c3ccccn3)C2c2ccc(F)cc2)cc1` (stereo not drawn), the “hERG current change (%, negative = inhibition) at 10uM” value is reported as 35.2%. `CCCCn1cnc2cc(NCc3ccncc3)ccc21` was tested, and the “hERG current change (%, negative = inhibition) at 10uM” value was -1.31%. With `N#Cc1ccccc1NC(=O)CSC1=Nc2ccccc2C2CC=NN12` (stereo not drawn) the “hERG current change (%, negative = inhibition) at 10uM” value was 1.95%. For `Cc1ccc(NC(=O)Cn2ccc([N+](=O)[O-])n2)cc1C`, the “hERG current change (%, negative = inhibition) at 10uM” value was 14.2%. With `COc1cc(OC)nc(NC(=O)CN2CCN(c3ccc(F)cc3)CC2)n1` the “hERG current change (%, negative = inhibition) at 10uM” value was -20.1%. With `Cc1ccc(-c2noc(CN3CCC(C(N)=O)CC3)n2)cc1` the “hERG current change (%, negative = inhibition) at 10uM” value was 21.9%. In the case of `CCN(CC)CCN(C)Cc1nc(C(c2ccccc2)c2ccccc2)no1`, the “hERG current change (%, negative = inhibition) at 10uM” value is reported as -57.7%. `CSc1nc(N(C)NC(=O)c2ccc(Cl)cc2)c2ccccc2n1` was tested, and the “hERG current change (%, negative = inhibition) at 10uM” value was 2.16%. For `O=c1cccc2n1CC1CC2CN(c2ncnc3c2cnn3-c2ccccc2)C1` (stereo not drawn), the “hERG current change (%, negative = inhibition) at 10uM” value was -30%. `O=S(=O)(c1ccc2c(c1)CCN2)N1CCCC1` was tested, and the “hERG current change (%, negative = inhibition) at 10uM” value was -1.58%. In the case of `O=C(/C=C/c1ccc(Cl)cc1)N1CCN(c2c(Cl)cccc2[N+](=O)[O-])CC1`, the “hERG current change (%, negative = inhibition) at 10uM” value is reported as -58%. For `Cc1nc2ccccn2c1C(=O)NCc1ccc2c(c1)OCO2`, the “hERG current change (%, negative = inhibition) at 10uM” value was -0.471%. In the case of `Cc1ccc(NC(=O)COC(=O)C2CCN(c3ccc(C(F)(F)F)cn3)CC2)cc1`, the “hERG current change (%, negative = inhibition) at 10uM” value is reported as -1.26%. With `CCc1nnc(NC(=O)CN2C(=O)NC3(CC(C)CC(C)(C)C3)C2=O)s1` (stereo not drawn) the “hERG current change (%, negative = inhibition) at 10uM” value was 7.29%.
